Assay results as given in PubChem BioAssay AID651871 (Sanford-Burnham Center for Chemical Genomics, 2012).
Several values for one entry are separate records, joined by “and”; a condition that tells them apart may be missing. Equal entries are not always repeated.

system: H9c2; experiment: protection of cardiomyocytes from stress damage, SAR follow-up, cell-based, panel, H9c2 and HL-1, ATP luminescence, set 2 (AID 651871); conditions: H9c2/HL-1 cardiomyocytes, 2-deoxyglucose stress, with 2-deoxyglucose; run 6, at 79 µM (top of the series);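 also: cells exposed to stressor for 2 h before ATP readout; reference of the scale not given here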

| SMILES | activity (protection/inhibition) |
| --- | --- |
| COc1ccc2nc(-c3cc(OC)c(OC)c(OC)c3)cc(C(=O)NCC(=O)Nc3ccc(C(C)=O)cc3)c2c1 | 91.5% |
| CCOC(=O)c1cccc(NC(=O)CNC(=O)c2cc(-c3cc(OC)c(OC)c(OC)c3)nc3ccccc23)c1 | 73.8% |
| COc1ccc2c(c1OC)C(=O)N1c3ccccc3C(=O)N(Cc3cccc(Cl)c3Cl)C21 (stereo not drawn) | 104% and 66.4% and -6.1% |
